# Laboratory results as given in PubChem BioAssay.
# Calls of active or inactive are those of the source. Unless noted, no rule for the calls is given here.
# Assays:
# [1] = compound effects on lung adenocarcinoma cell viability – A549, calcein-AM fluorescence, 48 h, basal, profiling panel (AID 1162); conditions: higher = more signal; also: test concentration not given here
# [2] = compound effects on differentiated 3T3-L1 adipocyte viability – cell-based, 3T3-L1 adipocytes, calcein-AM fluorescence, 48 h, basal, profiling panel (AID 1163); conditions: 3T3-L1 adipocytes viability, higher = more signal; also: test concentration not given here
# [3] = compound effects on hepatocellular carcinoma cell viability – HepG2, calcein-AM fluorescence, 48 h, basal, profiling panel (AID 1164); conditions: higher = more signal; also: test concentration not given here
# [4] = compound effects on multiple myeloma cell viability – MM1S, calcein-AM fluorescence, 48 h, basal, profiling panel (AID 1165); conditions: higher = more signal; also: test concentration not given here
# [5] = calcein-AM signal in unstimulated myeloma cells – cell-based, calcein-AM fluorescence, 48 h, PK04 Diversity Set, profiling panel (AID 1166); conditions: RPMI8226 myeloma viability, higher = more signal;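 also: cells grown under basal conditions without added stimulus; test concentration not given here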
# [6] = JC-1 mitochondrial signal, unstimulated HepG2 cells – cell-based, JC-1 fluorescence, 24 h, 100 nL compound, profiling panel (AID 1167); conditions: HepG2 mitochondrial potential, higher = more signal; also: test concentration not given here
# [7] = JC-1 mitochondrial signal, unstimulated adipocytes – cell-based, JC-1 fluorescence, 3T3-L1 adipocytes, 24 h, 100 nL compound, profiling panel (AID 1168); conditions: JC-1 mitochondrial fluorescence, higher = more signal, called active from +8 up or from −8 down; also: test concentration not given here
# [8] = JC-1 mitochondrial signal, unstimulated myeloma cells – cell-based, JC-1 fluorescence, RPMI8226, 24 h, 100 nL compound, profiling panel (AID 1169); conditions: JC-1 mitochondrial potential fluorescence, higher = more signal; also: test concentration not given here
# [9] = JC-1 mitochondrial signal, unstimulated MM1S myeloma – cell-based, JC-1 fluorescence, 24 h, 100 nL compound, profiling panel (AID 1170); conditions: MM1S mitochondrial potential, higher = more signal; also: test concentration not given here
# [10] = resazurin metabolic signal in A549 cells – cell-based, resazurin fluorescence, 24 h, PK04 Diversity Set, profiling panel (AID 1171); conditions: A549 viability, higher = more signal, called active from +8 up or from −8 down; also: test concentration not given here
# [11] = resazurin metabolic signal in HepG2 cells – cell-based, resazurin fluorescence, 24 h, PK04 Diversity Set, profiling panel (AID 1172); conditions: HepG2 viability, higher = more signal; also: test concentration not given here
# [12] = budding yeast growth changes without added modifier – OD600, strain BY4716, 24 h, basal condition, primary screen (AID 1173); conditions: S. cerevisiae BY4716 growth, OD600, 24 h; higher = more signal, called active from +8 up or from −8 down
# [13] = viability profiling in MM1S myeloma cells – cell-based, resazurin fluorescence, basal, 24 h, PK04 Diversity Set, profiling panel (AID 1174); conditions: higher = more signal, called active from +8 up or from −8 down; also: test concentration not given here
# [14] = biological target: Dihydroorotate dehydrogenase (quinone), mitochondrial (Plasmodium falciparum (isolate 3D7)) (UniProt Q08210); assay: inhibition of P. falciparum DHODH – biochemical, C-terminal His tag, absorbance 600 nm, primary screen (AID 1175); conditions: PfDHODH enzyme, DCIP absorbance 600 nm; higher = more signal, called active from +8 up or from −8 down;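 also: recombinant parasite enzyme with a five histidine tag at its C terminus; test concentration not given here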
# Chain of Dihydroorotate dehydrogenase (quinone), mitochondrial (Plasmodium falciparum (isolate 3D7)) (Q08210 whole entry, looked up): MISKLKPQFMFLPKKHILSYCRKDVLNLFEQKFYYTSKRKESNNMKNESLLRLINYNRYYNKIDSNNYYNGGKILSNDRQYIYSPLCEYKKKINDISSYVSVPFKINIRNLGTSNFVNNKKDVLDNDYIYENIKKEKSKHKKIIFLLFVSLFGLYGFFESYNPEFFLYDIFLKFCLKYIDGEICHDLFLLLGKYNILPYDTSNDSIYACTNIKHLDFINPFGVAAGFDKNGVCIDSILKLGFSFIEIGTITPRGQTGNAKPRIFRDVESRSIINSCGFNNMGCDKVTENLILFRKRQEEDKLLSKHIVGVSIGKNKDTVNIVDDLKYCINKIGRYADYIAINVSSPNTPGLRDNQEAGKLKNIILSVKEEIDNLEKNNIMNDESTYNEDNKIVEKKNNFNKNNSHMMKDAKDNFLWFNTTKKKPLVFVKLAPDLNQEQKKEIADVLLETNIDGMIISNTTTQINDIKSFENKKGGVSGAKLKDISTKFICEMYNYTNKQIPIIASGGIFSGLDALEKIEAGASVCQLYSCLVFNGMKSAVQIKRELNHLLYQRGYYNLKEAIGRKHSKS
# [15] = inhibition of PAO1 biofilm formation – strain PAO1, LB-PBS medium, absorbance 600 nm, primary screen (AID 1176); also: test concentration not given here; conditions: P. aeruginosa PAO1 growth/biofilm, A600, 12 h; higher = more signal
# [16] = growth modulation of vineyard yeast isolate – strain RM11-1a, OD600, basal, 24 h, primary screen (AID 1177);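 also: cultures grown under basal conditions with no added stressor; test concentration not given here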; conditions: S. cerevisiae RM11-1a growth, OD600, 24 h; higher = more signal, called active from +8 up or from −8 down
# [17] = growth of efflux-deficient E. coli DRC39 – strain DRC39, OD650, 24 h, E. coli filamentation inducers, primary screen (AID 1178);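 also: growth measured as culture turbidity by optical density at 650 nm; test concentration not given here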; conditions: E. coli DRC39 acrAB, higher = more signal, called active from +8 up or from −8 down
# [18] = growth of efflux-deficient E. coli DRC39 – strain DRC39, OD650, 48 h, E. coli filamentation inducers, primary screen (AID 1179);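 also: screen aims at cell division blockers that make cells filament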; conditions: E. coli DRC39 delta-acrAB growth, higher = more signal, called active from +8 up or from −8 down
# [19] = viability profiling in RPMI8226 myeloma cells – cell-based, resazurin fluorescence, basal, 24 h, PK04 Diversity Set, profiling panel (AID 1180); conditions: higher = more signal;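 also: RPMI8826 multiple myeloma cell line at 5000 cells per well; test concentration not given here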
# [20] = biological target: E3 ubiquitin-protein ligase XIAP (Homo sapiens) (UniProt P98170); assay: small molecules binding XIAP protein – biophysical, small-molecule microarray, fluorescence 635 nm, primary screen (AID 1181); conditions: higher = more signal;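 also: score merges 667 nm emission and signal to noise over triplicate slides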
# Chain of E3 ubiquitin-protein ligase XIAP (Homo sapiens) (P98170 whole entry, looked up): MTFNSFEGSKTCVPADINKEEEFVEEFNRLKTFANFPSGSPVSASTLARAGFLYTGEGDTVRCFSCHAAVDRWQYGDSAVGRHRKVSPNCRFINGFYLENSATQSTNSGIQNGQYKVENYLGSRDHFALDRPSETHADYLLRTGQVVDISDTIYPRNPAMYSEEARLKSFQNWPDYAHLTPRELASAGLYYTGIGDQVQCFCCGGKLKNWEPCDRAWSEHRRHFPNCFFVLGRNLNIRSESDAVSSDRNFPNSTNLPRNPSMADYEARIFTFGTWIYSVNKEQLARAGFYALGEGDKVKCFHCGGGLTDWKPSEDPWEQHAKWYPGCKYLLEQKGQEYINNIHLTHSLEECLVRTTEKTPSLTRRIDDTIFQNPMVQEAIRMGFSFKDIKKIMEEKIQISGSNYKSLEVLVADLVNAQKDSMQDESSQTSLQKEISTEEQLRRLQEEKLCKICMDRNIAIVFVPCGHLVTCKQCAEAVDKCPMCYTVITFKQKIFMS
SMILES,z-score [1],z-score [2],z-score [3],z-score [4],z-score [5],z-score [6],z-score [7],z-score [8],z-score [9],z-score [10],z-score [11],z-score [12],z-score [13],composite z-score [14],z-score [15],z-score [16],z-score [17],z-score [18],z-score [19],composite z-score [20]
CCOC(=O)C[C@H]1[C@H](OC(=O)Cc2ccc3c(c2)OCO3)[C@@H](NC(=O)c2ccc3ccccc3n2)c2cc(OCCCO)ccc2N1C(=O)Cc1ccc(OC)cc1,0.703,0.867,1.03,0.406,-0.603,2.42,-0.115 (inactive),0.167,-0.882,-0.64 (inactive),1.14,-1.17 (inactive),-0.175 (inactive),-1.55 (inactive),0.477 (inactive),-0.925 (inactive),1.12 (inactive),1.6 (inactive),0.29,-0.232
CC(=O)OCC1C2CC[C@H]3C(OCc4ccc(F)cc4C(F)(F)F)OC[C@]4(C)[C@H]3C2=C(CN4C(=O)OC(C)(C)C)[C@H](C)C1COC(C)=O (stereo not given in full),-0.647,-0.0623,-0.174,-2.29,-1.93,2.61,-0.984 (inactive),-0.606,-1.3,0.892 (inactive),-1.11,1.69 (inactive),-1.34 (inactive),0.182 (inactive),1.14 (inactive),1.93 (inactive),-1.47 (inactive),-0.748 (inactive),-1.18,0.691
COc1cc(OC)c(C(O)C2C=CC3C(=O)N(c4ccccc4)C(=O)C3N2Nc2ccc(C(C)C)cc2)cc1Br (stereo not given),2.48,-1.15,1.49,-0.534,-0.203,-0.115,-0.171 (inactive),-0.126,-0.66,-0.101 (inactive),0.092,-4.46 (inactive),-0.263 (inactive),0.145 (inactive),2.24 (inactive),0.171 (inactive),0.238 (inactive),0.48 (inactive),0.289,0.0838
COC(=O)C1=CC(CCCO)=CC(c2cccs2)N(Cc2cc3c(cc2Br)OCO3)C=C1C(=O)OC (stereo not given),0.236,0.425,0.897,-1.26,-0.188,0.725,-0.253 (inactive),-0.131,0.398,-0.0673 (inactive),-0.245,-0.23 (inactive),0.182 (inactive),-0.851 (inactive),0.173 (inactive),1.92 (inactive),0.404 (inactive),-0.372 (inactive),0.365,0.344
Cc1ccc(F)cc1S(=O)(=O)N[C@H]1CCN(Cc2ccc(OC(C)C)cc2)C1,0.376,-0.535,-0.7,-1.4,-1.93,-0.809,0.416 (inactive),0.0436,-1.41,-0.477 (inactive),-0.757,-9.28 (active),-1.1 (inactive),-0.0588 (inactive),-0.107 (inactive),0.297 (inactive),-1.42 (inactive),-2.48 (inactive),-1.19,-0.0773
[N-]=[N+]=Nc1ccccc1C[C@]1(C(=O)N2CCOCC2)N=C(c2ccc(OCCCO)cc2)O[C@H]1c1ccccc1N=[N+]=[N-],0.961,0.744,-0.621,-1.77,-2.98,1.81,-0.0199 (inactive),-1.01,-2.03,-2.16 (inactive),-1.37,-2.51 (inactive),-3.41 (inactive),-0.481 (inactive),-0.444 (inactive),0.275 (inactive),1.16 (inactive),2.48 (inactive),-2.65,0.446
CO[C@H]1O[C@H](CO)[C@@H](OC(=O)Nc2ccccc2)[C@H](OC(=O)Nc2ccccc2)[C@H]1OC(=O)Nc1ccccc1,-1.27,0.416,-1.92,-0.77,-3.14,0.292,0.0293 (inactive),-0.77,-1.06,-3.04 (inactive),-1.08,0.0367 (inactive),-2.78 (inactive),1.02 (inactive),-0.317 (inactive),1.84 (inactive),1.48 (inactive),0.536 (inactive),-1.95,-0.0125
COc1ccc([Si](C)(C)[C@H]2[C@H](CCO)O[C@@]3(C(=O)N(Cc4cccc(N(C=O)c5ccccc5)c4)c4ccccc43)[C@@H]2C)cc1,-0.533,0.441,-3.83,-1.18,-4.23,1.01,0.549 (inactive),-1.03,-1.85,-2.2 (inactive),-1.85,1.27 (inactive),-3.37 (inactive),0.105 (inactive),1.45 (inactive),4.32 (inactive),1.61 (inactive),1.41 (inactive),-3.77,0.203
C=C(CCCC)/C(=C/C[C@H](OC(C)=O)c1cccc(OCCO)c1)c1cnc2ccccc2c1,0.955,1.16,0.301,-3.13,-1.26,1.86,0.0664 (inactive),-0.205,-0.209,0.395 (inactive),0.209,1.13 (inactive),-0.117 (inactive),-3.15 (inactive),-0.693 (inactive),1.75 (inactive),0.5 (inactive),0.211 (inactive),0.814,-0.0448
